# From PubChem BioAssay (EPA / NIEHS)
# Results filed as inconclusive are left out. Active and inactive are the calls of the source. The calls were made as follows, unless noted: active = hit-call score of the fitted dose curve at least 0.9, where 1 is the maximum; inconclusive = response in the unintended direction; inactive = score below 0.9.
# Legend:
# [1] = IUF_NPC2-5_cytotoxicity_72hr: Cytotoxicity Assessment at 72 hours in the Leibniz Research Institute for Environmental Medicine (IUF) Neural Progenitor Cell Migration and Differentiation Assay for Cytotoxicity (NPC2-5) (AID 2284306);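 also: LDH release into supernatant measured by resorufin fluorescence marking membrane damage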
# In short: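 Human fetal (GW 16-19) neural progenitor spheres, 0.3 mm, plated on poly-D-lysine/laminin in N2 differentiation medium and exposed from day 0 to 7 concentrations plus solvent control (DMSO ≤0.1%). LDH-dependent resazurin-to-resorufin fluorescence in supernatant at 72 h.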
# [2] = IUF_NPC2-5_cytotoxicity_120hr: Cytotoxicity Assessment at 120 hours in the Leibniz Research Institute for Environmental Medicine (IUF) Neural Progenitor Cell Migration and Differentiation Assay (NPC2-5) (AID 2284307);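 as to AC50: LDH released into supernatant as membrane damage marker via resorufin fluorescence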
# In short: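 Membrane-integrity loss is quantified by LDH in supernatant after five days of exposure of migrating, differentiating human fetal NPC spheres; seven serially diluted concentrations are tested with DMSO kept at or below 0.1%.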
# [3] = IUF_NPC2-5_cell_number_120hr: Cell Number Assessment at 120 hours in the Leibniz Research Institute for Environmental Medicine (IUF) Neural Progenitor Cell Migration and Differentiation Assay (NPC2-5) (AID 2284308; active = hit-call score of the fitted dose curve at least 0.9, where 1 is the maximum; inactive = score below 0.9;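 also: count of Hoechst-stained nuclei in migration zone around plated human neural progenitor spheres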)
# In short: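 Seven-point serial dilutions plus solvent control were applied to plated 0.3 mm hNPC spheres at differentiation start, with medium half-replaced at day 3. Nuclei positive for Hoechst in the migration zone were enumerated at 120 h.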
# [4] = IUF_NPC2-5_viability_120hr: Viability Assessment at 120 hours in the Leibniz Research Institute for Environmental Medicine (IUF) Neural Progenitor Cell Migration and Differentiation Assay (NPC2-5) (AID 2284312; active = hit-call score of the fitted dose curve at least 0.9, where 1 is the maximum; inactive = score below 0.9)
# In short: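 Human fetal (GW 16-19) neural progenitor spheres of 0.3 mm were plated on poly-D-lysine/laminin in N2 differentiation medium and exposed from day 0 for 120 h, with half-medium refresh at day 3. Viability was read as alamar blue resazurin-to-resorufin fluorescence against DMSO.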
# [5] = VALA_TUBHUV_Agonist_CellCount: Viability Assessment in the VALA Sciences human Umbilical Vein Endothelial Tubule Formation (TUBHUV) Agonism Assay (AID 2284309)
# In short: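 HUVEC co-cultured 1:3 with HDF for 3 days in 10 ng/ml VEGF, then compounds added in VEGF medium for a further 3 days (72 h). Nuclear-stain/CD31 imaging cell count. Positive-direction fit versus 0.1% DMSO vehicle.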
# [6] = VALA_TUBIPS_Antagonist_TubuleLength: VALA Sciences human iPS-derived Endothelial Tubule Formation (TUBIPS) Antagonist Assay (AID 2284313)
# In short: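 Cells grown 3 days with 10 ng/ml VEGF, then exposed to compounds in VEGF medium for another 3 days. After fixation, nuclear stain and CD31 immunofluorescence imaging gave mean total tubule length against 0.1% DMSO; suramin (100 uM) inhibition control.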
# [7] = VALA_MIGHUV2_CellCount: Viability Assessment in the VALA Sciences human Umbilical Vein Endothelial Cell Migration (MIGHUV) Assay, Area of Scratch Wound after Recovery (AID 2284314)
# In short: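 Scratch-wounded HUVEC monolayers received test chemical within 30 min, 6-point concentration response in triplicate, 0.1 % DMSO vehicle. After 24 h wound recovery, fixed cells were Hoechst-stained and nuclei imaged; loss of signal versus DMSO indicates reduced viability.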
# [8] = VALA_MIGHUV2_Bcatenin: VALA Sciences human Umbilical Vein Endothelial Cell Migration (MIGHUV) Assay, Nuclear Translocation of beta-Catenin after Recovery (AID 2284315)
# In short: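 HUVEC (4000 cells/well) scratch-wounded, dosed within 30 min over 6 concentrations in triplicate, recovered 24 h. After fixation, Hoechst and anti-beta-catenin immunofluorescence imaged for nuclear CTNB. Gain of signal versus 0.1% DMSO.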
# [9] = VALA_MIGHUV2_WoundArea: VALA Sciences human Umbilical Vein Endothelial Cell Migration (MIGHUV) Assay, Area of Scratch Wound after Recovery (AID 2284316)
# In short: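 HUVEC seeded at 9000 cells/well, scratched after 24 h; test chemical added within 30 min, 6-point concentration response in triplicate (0.1% DMSO vehicle). After 24 h wound recovery, cells fixed and Hoechst-stained nuclei in wound area imaged; Cytochalasin D reference control.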
# [10] = VALA_TUBHUV_Antagonist_CellCount: Viability Assessment in the VALA Sciences human Umbilical Vein Endothelial Tubule Formation (TUBHUV) Antagonism Assay (AID 2284310)
# In short: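 HUVEC co-cultured with HDF (1:3) 3 days in 10 ng/ml VEGF, then 3 days with compounds in VEGF medium. Fixed, nuclear stain and CD31 immunofluorescence, imaged; cell counts fitted versus 0.1% DMSO, loss of signal read as lower viability.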
compound,measurement,setting,value
CC(C)(c1cc(Br)c(O)c(Br)c1)c1cc(Br)c(O)c(Br)c1,AC50,[1],4.45 µM (active)
same,AC50,[2],3.04 µM (active)
same,AC50,[3],2.79 µM (active)
same,AC50,[4],2.94 µM (active)
CCCCCCCCOC(=O)c1cc(O)c(O)c(O)c1,AC50,[5],76.4 µM (active)
same,outcome,[6],inactive
same,outcome,[7],inactive
same,AC50,[8],79.9 µM (active)
same,outcome,[9],inactive
O=C1O[C@H]([C@@H](O)CO)C(O)=C1O,outcome,[1],inactive
same,outcome,[2],inactive
same,outcome,[3],inactive
same,outcome,[4],inactive
O=C(Nc1ccc(Cl)cc1)Nc1ccc(Cl)c(Cl)c1,outcome,[5],inactive
same,outcome,[10],inactive
same,outcome,[6],inactive
same,outcome,[7],inactive
